Measured values taken from PubChem BioAssay AID1159580 (chemical genetic matrix, 2015).
Where “and” joins values, the source holds several entries; their conditions need not be identical. Equal values may be shown once. About 2,000 (36%) of roughly 5,500 compounds were called active. Roughly 18% stayed inconclusive and do not appear here. Cut-off read from the data, not from the text of the source: active = normalized growth mostly below about 0.91 (no sharp cut-off); inconclusive = no clear call, values can overlap the other calls; inactive = mostly above about 0.92. The list shows a part of the results.

Test: chemical genetic growth profiling, strain panel (AID 1159580);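 note: tested at 20 µM; growth read once vehicle control cultures reached saturation at 30 °C; 1 = growth at the plate median or of vehicle wells; lower values mean less growth of the strain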
Conditions: S. cerevisiae deletion strains, growth OD

Measured: normalized growth

O=C(O)c1nc2cc(Cl)c(Cl)cc2[nH]c1=O
inactive: locus YAL013W, strain DEP1, active compounds read low 1.02 | locus YAL021C, strain ccr4, active compounds read low 0.995 | locus YAL026C, strain drs2, active compounds read low 1.03 | locus YAL030W, strain snc1, active compounds read low 1.01 | locus YBL061C, strain skt5, active compounds read low 1.01 | locus YBR009C, strain hhf1, active compounds read low 1.04 | locus YBR021W, strain FUR4, active compounds read low 1.02 | locus YBR023C, strain chs3, active compounds read low 1.03 | locus YBR171W, strain sec66, active compounds read low 1.04 | locus YBR229C, strain ROT2, active compounds read low 1.01 | locus YBR231C, strain swc5, active compounds read low 1.02 | locus YBR279W, strain paf1, active compounds read low 1.01 | locus YCL011C, strain gbp2, active compounds read low 1.02 | locus YCL016C, strain dcc1, active compounds read low 1.01 | locus YCL029C, strain bik1, active compounds read low 0.99 | locus YCL061C, strain MRC1, active compounds read low 1.03 | locus YCL069W, strain vba3, active compounds read low 1.01 | locus YCR088W, strain abp1, active compounds read low 1.01 | locus YDL005C, strain med2, active compounds read low 1.02 | locus YDL035C, strain GPR1, active compounds read low 1.01 | locus YDL040C, strain nat1, active compounds read low 0.995 | locus YDL074C, strain BRE1, active compounds read low 1.03 | locus YDL101C, strain DUN1, active compounds read low 1.02 | locus YDL134C, strain PPH21, active compounds read low 1 | locus YDL185W, strain tfp1, active compounds read low 0.956 | locus YDL192W, strain arf1, active compounds read low 0.993 | locus YDR001C, strain nth1, active compounds read low 1.01 | locus YDR069C, strain doa4, active compounds read low 1.04 | locus YDR101C, strain arx1, active compounds read low 1.01 | locus YDR137W, strain rgp1, active compounds read low 0.974 | locus YDR150W, strain NUM1, active compounds read low 0.978 | locus YDR159W, strain sac3, active compounds read low 1.01 | locus YDR162C, strain NBP2, active compounds read low 1.03 | locus YDR195W, strain ref2 1.04 | locus YDR297W, strain sur2, active compounds read low 1.01 | locus YDR318W, strain mcm21, active compounds read low 0.994 | locus YDR334W, strain swr1, active compounds read low 1.02 | locus YDR335W, strain msn5, active compounds read low 1.02 | locus YDR388W, active compounds read low 1.01 | locus YDR392W, strain spt3, active compounds read low 0.968 | locus YDR502C, strain sam2, active compounds read low 1.01 | locus YEL003W, strain gim4, active compounds read low 1.03 | locus YEL037C, strain rad23, active compounds read low 1.02 | locus YEL061C, strain CIN8 (second series), active compounds read low 1.02 | locus YEL061C, strain CIN8, active compounds read low 0.998 | locus YER015W, strain faa2, active compounds read low 1.01 | locus YER016W, strain bim1, active compounds read low 1.01 | locus YER110C, active compounds read low 0.992 | locus YER111C, strain swi4, active compounds read low 1.03 | locus YER155C, strain BEM2 (second series), active compounds read low 1.03 | locus YER155C, strain BEM2, active compounds read low 0.996 | locus YER167W, strain BCK2, active compounds read low 1 | locus YFR010W, strain ubp6, active compounds read low 1.03 | locus YGL078C, strain dbp3, active compounds read low 0.992 | locus YGL086W, strain mad1, active compounds read low 0.979 | locus YGL167C, strain pmr1, active compounds read low 1.01 | locus YGL173C, strain kem1, active compounds read low 1.02 | locus YGL227W, strain vid30, active compounds read low 1.02 | locus YGL240W, strain doc1, active compounds read low 1.03 | locus YGL248W, strain PDE1, active compounds read low 1.01 | locus YGL253W, strain hxk2, active compounds read low 1.03 | locus YGR078C, strain PAC10, active compounds read low 1.03 | locus YGR135W, strain pre9, active compounds read low 1.02 | locus YGR229C, strain SMI1, active compounds read low 1.07 | locus YGR252W, strain gcn5, active compounds read low 1 | locus YHR013C, strain ard1, active compounds read low 0.994 | locus YHR027C, strain rpn1, active compounds read low 1.02 | locus YHR030C, strain SLT2, active compounds read low 0.995 and 0.994 | locus YHR079C, strain IRE1 (second series), active compounds read low 0.997 | locus YHR079C, strain IRE1, active compounds read low 0.999 | locus YHR094C, strain hxt1, active compounds read low 0.983 | locus YHR129C, strain ARP1, active compounds read low 1.01 | locus YHR142W, strain chs7, active compounds read low 0.984 | locus YHR200W, strain rpn10, active compounds read low 0.99 | locus YIL066C, strain RNR3, active compounds read low 1 | locus YIL073C, strain SPO22, active compounds read low 0.946 | locus YIR030C, strain dcg1, active compounds read low 0.992 | locus YJL092W, strain hpr5, active compounds read low 1.02 | locus YJL095W, strain BCK1 (second series), active compounds read low 1 | locus YJL095W, strain BCK1, active compounds read low 1.05 and 0.986 | locus YJL115W, strain asf1, active compounds read low 1.02 | locus YJL129C, strain trk1, active compounds read low 1.01 | locus YJL134W, strain LCB3, active compounds read low 0.994 | locus YJL154C, strain vps35, active compounds read low 1 | locus YJL164C, strain tpk1, active compounds read low 0.999 | locus YJL166W, strain qcr8, active compounds read low 1.02 | locus YJL168C, strain set2, active compounds read low 1.01 | locus YJL187C, strain SWE1 (second series), active compounds read low 1.01 | locus YJL187C, strain SWE1, active compounds read low 1.02 | locus YJR043C, strain POL32, active compounds read low 1.02 | locus YJR066W, strain TOR1, active compounds read low 0.985
